{"source": "PubChem BioAssay AID1861", "about": "(The Scripps Research Institute Molecular Screening Center, 2009)", "note": "The whole screen tested about 290,000 compounds, of which about 3,100 (1.1%) were called active. Only a selection was taken, and actives are over-represented in it overall. A number with no mark means an inactive call. No stated cut-off is given here; in the data, active means inhibition above about 16% (passing the limit was not always enough); inactive means the rest.", "data": [{"target": "Neuropeptides B/W receptor type 1 (Homo sapiens) (UniProt P48145)", "sequence (P48145 whole entry, looked up)": "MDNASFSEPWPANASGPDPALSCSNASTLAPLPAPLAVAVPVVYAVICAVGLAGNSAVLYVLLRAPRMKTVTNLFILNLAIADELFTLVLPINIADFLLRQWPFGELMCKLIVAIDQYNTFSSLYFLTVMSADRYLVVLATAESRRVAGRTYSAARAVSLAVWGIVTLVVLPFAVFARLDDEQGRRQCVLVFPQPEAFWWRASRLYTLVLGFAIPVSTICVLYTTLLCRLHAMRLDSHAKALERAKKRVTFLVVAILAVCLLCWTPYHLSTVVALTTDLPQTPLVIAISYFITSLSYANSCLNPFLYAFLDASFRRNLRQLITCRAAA", "assay": "GPR7 receptor antagonists, primary screen, cell-based, fluorescence, single concentration (AID 1861);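 further: cells stimulated with the agonist NPW; 0% = agonist with vehicle and 100% = vehicle without agonist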", "conditions": "GPR7-expressing cells, fluorescence antagonist assay; at 4.4 µM; stronger effect = higher value", "values": [{"smiles": "NNC(=O)CSc1nnc(-c2ccccc2)n1-c1ccccc1", "inhibition": "25.5%"}, {"smiles": "CCN(CC)CCOCCOc1ccc(Cl)c2ccccc12", "inhibition": "27.1% (active)"}, {"smiles": "CNC(=O)c1sc(Nc2ccc(OCc3ccccc3)cc2)nc1C", "inhibition": "1.33%"}, {"smiles": "O=C(COC(=O)c1ccccc1SCC(=O)NC1CCCCC1)NC1CCCCC1", "inhibition": "4.41%"}, {"smiles": "CCOc1ccc(NC(=O)C2CCN(C(=O)N3CCOc4ccccc43)CC2)cc1", "inhibition": "5.19%"}, {"smiles": "CNS(=O)(=O)c1cccc(C(=O)NC2CCCc3ccccc32)c1", "note": "(configuration not stated)", "inhibition": "-8.59%"}, {"smiles": "CCOCCCNCc1cc(Br)ccc1OCC", "inhibition": "10.1%"}, {"smiles": "Fc1ccccc1Cn1cnc(NC(=S)NCCc2ccccc2)n1", "inhibition": "10.1%"}, {"smiles": "Cc1cccc(-c2nnc(SCC(=O)O)n2Cc2ccccc2)c1", "inhibition": "-5.33%"}, {"smiles": "O=C(COc1ccc(Cl)cc1)NC(=S)Nc1ccccc1N1CCOCC1", "inhibition": "-6.56%"}, {"smiles": "Cn1cc([N+](=O)[O-])c(C(=O)Nc2cnn(Cc3ccc(F)cc3)c2)n1", "inhibition": "-7.64%"}, {"smiles": "COc1ccc(NS(=O)(=O)c2ccc(O)c(C(=O)OCC(=O)NC3CCCCC3)c2)cc1", "inhibition": "-13.8%"}, {"smiles": "Cc1ccc(Nc2nnc(SCC(=O)c3cc4ccccc4o3)s2)cc1C", "inhibition": "-6.61%"}, {"smiles": "COc1ccc(C(=O)N2CCCC(C(=O)c3ccccc3OC)C2)cc1OC", "note": "(configuration not stated)", "inhibition": "-2.49%"}, {"smiles": "CC(=O)NNC(=O)c1csc(Cc2c(Cl)sc3ccc(Cl)cc23)n1", "inhibition": "0.26%"}, {"smiles": "CC1CCN(S(=O)(=O)c2ccc(S(=O)(=O)NCc3ccco3)cc2)CC1", "inhibition": "19.6% (active)"}, {"smiles": "Cc1cccc(NC(=O)CSc2nnc(-c3ccco3)o2)c1", "inhibition": "2.82%"}, {"smiles": "CCOC(=O)C1(CCOc2ccccc2)CCN(Cc2cc(OC)cc(OC)c2)CC1", "inhibition": "15.4%"}, {"smiles": "O=C(Nc1ccccc1Cl)/C(Cl)=C(\\Cl)S(=O)c1ccccc1", "note": "(configuration not stated)", "inhibition": "23.4% (active)"}, {"smiles": "COc1ccccc1N1CC(C(=O)Nc2nnc(SCC(=O)NC(C)C)s2)CC1=O", "note": "(configuration not stated)", "inhibition": "-8.06%"}, {"smiles": "COc1ccc(C2CC(c3ccc(C)cc3)Nc3ncnn32)cc1", "note": "(configuration not stated)", "inhibition": "3.36%"}, {"smiles": "CC(C)OCCCNc1ncnc2c1[nH]c1ccc(F)cc12", "inhibition": "26.6% (active)"}, {"smiles": "Cc1ccc(N(Cc2ccccc2O)C(=O)c2ccccc2F)cc1", "inhibition": "-15.3%"}, {"smiles": "COc1ccc(NS(=O)(=O)c2ccc(NC(=O)c3ccc(N(C)S(C)(=O)=O)cc3)cc2)cc1", "inhibition": "22.9% (active)"}, {"smiles": "CCCC(=O)Nc1nc2ccc(NC(=O)c3cccnc3)cc2s1", "inhibition": "3.59%"}, {"smiles": "CCOc1ccc(S(=O)(=O)Nc2ccc(OC)nc2)cc1", "inhibition": "6.88%"}, {"smiles": "COc1ccc(C2Nc3ccccc3C(=O)N2c2ccc(F)cc2)cc1Cn1nnc2ccccc21", "note": "(configuration not stated)", "inhibition": "-1.83%"}, {"smiles": "CCc1ccc2nc(N(CCCN(C)C)C(=O)c3ccc4c(c3)OCCO4)sc2c1", "inhibition": "22.4% (active)"}, {"smiles": "COc1ccc(/C=C(\\C#N)c2c[nH]c3ccccc23)cc1", "inhibition": "17.2%"}, {"smiles": "O=C(NCc1ccco1)c1nc2ncccn2n1", "inhibition": "-0.52%"}, {"smiles": "CC1C(=O)Nc2ccccc2N1C(=O)c1ccc(F)cc1F", "note": "(configuration not stated)", "inhibition": "-4.79%"}, {"smiles": "CS(=O)(=O)N(Cc1ccc(Cl)cc1)c1ccc(C(=O)NCCSCc2ccco2)cc1", "inhibition": "30.2% (active)"}, {"smiles": "Cc1cc2nc(SCCN3CCOCC3)[nH]c2cc1C", "inhibition": "3.59%"}, {"smiles": "CCCc1ccc(OCC(O)CN2CCN(C(=O)OCC)CC2)cc1", "note": "(configuration not stated)", "inhibition": "-0.9%"}, {"smiles": "CCN(CCn1cccn1)Cc1nc(-c2ccc(C(=O)OC)cc2)no1", "inhibition": "9.06%"}, {"smiles": "Cc1cccc(N(C(=O)c2sc(C)nc2C)C(C(=O)NCC2CCCO2)c2ccccc2)c1", "note": "(configuration not stated)", "inhibition": "-10.3%"}, {"smiles": "CS(=O)(=O)Nc1ccc(C2=NN(S(C)(=O)=O)C(c3cccs3)C2)cc1", "note": "(configuration not stated)", "inhibition": "-8.38%"}, {"smiles": "Cc1ccc(F)c(NC(=O)CCOc2ccccc2C)c1", "inhibition": "-9.71%"}, {"smiles": "CCC1=Nc2cc(C(=O)NCCN3CCCC3)ccc2Sc2ccc(C)cc21", "inhibition": "-5.13%"}, {"smiles": "Cc1ccc(NS(=O)(=O)c2ccc(-c3ccc(=O)[nH]n3)o2)c(C)c1", "inhibition": "-0.17%"}, {"smiles": "O=C(CN1C(=O)/C(=C\\c2ccc(C(F)(F)F)cc2)Sc2ccccc21)NCc1ccco1", "inhibition": "5.13%"}, {"smiles": "CC(C)N1CCC(NC(=O)Nc2ccccc2)CC1", "inhibition": "-11.8%"}, {"smiles": "CCc1nc(Nc2ccc(NC(C)=O)cc2)c2oc3ccccc3c2n1", "inhibition": "-6.65%"}, {"smiles": "Cc1ccccc1CSCCNC(=O)c1ccc(N(C)S(=O)(=O)c2ccccc2)cc1", "inhibition": "1.47%"}, {"smiles": "O=C(Nc1ccccc1Cl)Nn1cnnc1", "inhibition": "-16.3%"}, {"smiles": "CCC1=Nc2cc(C(=O)NCCCN3CCOCC3)ccc2Sc2ccc(Br)cc21", "inhibition": "0.03%"}, {"smiles": "COc1ccccc1C(=O)COC(=O)CNS(=O)(=O)c1ccc(NC(C)=O)cc1", "inhibition": "11.2%"}, {"smiles": "O=C(Nc1ccncc1)c1ccc(Cl)c([N+](=O)[O-])c1", "inhibition": "1.68%"}, {"smiles": "C=CS(=O)c1sc(Cl)c(N2CCOCC2)c1[N+](=O)[O-]", "note": "(configuration not stated)", "inhibition": "3.73%"}, {"smiles": "CCOc1ccc(S(=O)(=O)NCCCn2ccnc2)cc1NC(C)=O", "inhibition": "-14.2%"}, {"smiles": "O=C(CSc1ccc(-c2ccc(Br)cc2)nn1)NCC1CCCO1", "note": "(configuration not stated)", "inhibition": "-0.63%"}, {"smiles": "CC1(C)CC(N2CCN(C(c3ccccc3)c3ccccc3)CC2)=CC(=[N+]2CCCCC2)C1", "inhibition": "66% (active)"}, {"smiles": "Cn1c2ccc(F)cc2c2nnc(NN)nc21", "inhibition": "-11.3%"}, {"smiles": "OC(CNCC1CCCO1)Cn1c2ccc(Br)cc2c2cc(Br)ccc21", "note": "(configuration not stated)", "inhibition": "25.7% (active)"}, {"smiles": "Cc1cc(C)cc(N(CC(=O)NC2CCCC2)C(=O)CCC(=O)Nc2nccs2)c1", "inhibition": "4.8%"}, {"smiles": "COc1ccc2cc(C(=O)NCC3CCCO3)[nH]c2c1", "note": "(configuration not stated)", "inhibition": "-1.93%"}, {"smiles": "CCCCOC(=O)Cn1c(=N)n(CCN(CC)CC)c2ccccc21", "inhibition": "2.44%"}, {"smiles": "Cc1cc(=O)oc2c(C)c(OCC(=O)NCCc3ccc(S(N)(=O)=O)cc3)ccc12", "inhibition": "9.11%"}, {"smiles": "COC(=O)c1cc(N2CCNCC2)nc2ccccc12", "inhibition": "1.6%"}, {"smiles": "Cc1nc2ccc(S(=O)(=O)N(C)CC(=O)NC(C)c3ccccc3)cc2s1", "note": "(configuration not stated)", "inhibition": "2.55%"}, {"smiles": "O=C(CC(O)(C(F)(F)F)C(F)(F)F)Nc1ccc(Cl)c(Cl)c1", "inhibition": "28.9% (active)"}, {"smiles": "Cc1cc2c(cc1C)N(Cc1ccccc1)C1=NCCCN12", "inhibition": "23.7% (active)"}]}]}
